D1 antagonist – Antagonist of Human D 1 Dopamine Receptor: qHTS; HEK293 TREx D1 cells, calcium flux, dopamine EC80; stronger effect = lower value; 3.2% of 360,000 active; D(1A) dopamine receptor (Homo sapiens), P21728; AID 504652, 2011; activity change, negative = inhibition, % at 10 µM; in the data active = activity change below about -30%
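Tetracycline-induced HEK293 T-REx cells with force-coupled D1 receptor were loaded with a no-wash calcium dye. Compound was added after a 10 s baseline and read kinetically for 180 s; EC80 dopamine was then added and calcium flux followed another 180 s.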
D1 ag – Allosteric Agonists of the Human D1 Dopamine Receptor: qHTS | D(1A) dopamine receptor (Homo sapiens), P21728 | HEK293 T-REx D1 cells, calcium flux, agonist mode | activation, % at 2 µM | 1% of 360,000 active; in the data active = activation above about 30%
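Inducible HEK293 T-REx D1 cells, force-coupled to calcium signalling, were plated at 4000 cells/well with tetracycline and held overnight at 30 C. After no-wash calcium dye loading, compound-evoked calcium rise over 180 s flagged agonists.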
D1 PAM – Potentiators of Human D1 Dopamine Receptor: qHTS; D(1A) dopamine receptor (Homo sapiens), P21728; HEK293 TREx D1 cells, calcium flux, dopamine EC20 potentiation; potentiation, % at 10 µM; 0.036% of 360,000 active; AID 504651, 2011; in the data active = potentiation above about 30%
TRPV1 potentiator – HTS Assay for Compounds that Act as Potentiators of the Vanilloid Receptor 1 | 0.02% of 320,000 active | TRPV1-expressing cells, Fluo-8 calcium influx, capsaicin EC20 potentiation | potentiation, % at 8.33 µM | Transient receptor potential cation channel subfamily V member 1 (Homo sapiens), Q8NER1; in the data active = potentiation above about 80%; inconclusive = between about 30% and that limit
Target sequence (Q8NER1 whole entry, looked up): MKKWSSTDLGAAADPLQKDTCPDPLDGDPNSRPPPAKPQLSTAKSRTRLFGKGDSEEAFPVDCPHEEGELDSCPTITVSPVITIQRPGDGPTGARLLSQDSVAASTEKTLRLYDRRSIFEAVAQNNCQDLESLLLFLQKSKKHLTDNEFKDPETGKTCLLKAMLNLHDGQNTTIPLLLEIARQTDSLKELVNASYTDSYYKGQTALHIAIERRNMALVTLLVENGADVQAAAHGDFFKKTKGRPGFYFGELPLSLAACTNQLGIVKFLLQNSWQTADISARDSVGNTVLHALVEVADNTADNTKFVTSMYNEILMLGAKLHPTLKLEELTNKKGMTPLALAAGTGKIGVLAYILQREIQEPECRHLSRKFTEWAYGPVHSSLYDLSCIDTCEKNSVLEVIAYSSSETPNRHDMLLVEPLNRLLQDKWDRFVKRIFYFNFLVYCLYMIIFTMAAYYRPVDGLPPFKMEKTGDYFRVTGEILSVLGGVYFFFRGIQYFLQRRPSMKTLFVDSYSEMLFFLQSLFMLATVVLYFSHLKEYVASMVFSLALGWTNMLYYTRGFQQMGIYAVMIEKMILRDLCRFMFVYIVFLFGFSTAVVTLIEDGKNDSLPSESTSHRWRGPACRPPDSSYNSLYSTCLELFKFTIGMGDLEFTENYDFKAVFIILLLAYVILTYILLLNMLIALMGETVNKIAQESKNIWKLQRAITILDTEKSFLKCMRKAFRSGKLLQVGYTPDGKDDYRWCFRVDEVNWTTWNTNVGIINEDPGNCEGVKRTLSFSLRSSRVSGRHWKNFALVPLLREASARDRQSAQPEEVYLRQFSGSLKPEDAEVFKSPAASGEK
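Fluo-8 calcium influx in TRPV1-expressing cells, kinetic read (ex 480/em 520 nm). Compound added and read 3 min for agonist activity, followed by capsaicin at EC20 final and 2 min further read for enhancement.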
TRPV1 ag – HTS Assay for Compounds that Act as Agonists of the Vanilloid Receptor 1; TRPV1-expressing cells, Fluo-8 calcium influx, agonist mode; Transient receptor potential cation channel subfamily V member 1 (Homo sapiens), Q8NER1; 0.19% of 320,000 active; AID 540275, 2011; activation, % at 8.33 µM; in the data active = activation above about 80%; inconclusive = between about 30% and that limit
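Fluo-8 calcium influx in TRPV1-expressing cells, kinetic read (ex 480/em 520 nm). Compound added and read 3 min for agonist activity, followed by capsaicin at EC20 final and 2 min further read for enhancement.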
Of the large screens only hits and unclear results are named; the others gave an inactive call; ! = not active in a repeat. In the library only some 4.2% were active in any assay of this set; here they are far more common.

Cc1ccc(-c2c3c(=O)n(C)c(=O)n(C)c3c3c(C(F)(F)F)nc4ccccc4n23)cc1	none (no result: TRPV1 potentiator, TRPV1 ag)
O=C(NCc1ccccc1C(F)(F)F)C1CC(c2cc(C(F)(F)F)cc(C(F)(F)F)c2)=NO1 (stereo not given)	none
O=C(C1CC1)N1CCc2cc(Br)cc(S(=O)(=O)Nc3ccc(F)c(F)c3)c21	D1 antagonist -31 (no result: TRPV1 potentiator, TRPV1 ag)
O=C(Nc1cccc(F)c1)/C(=C\c1ccco1)NC(=O)c1ccco1	none
Cc1cccc(N2CCN(c3nc4ccccc4c(=O)n3-c3ccc(Cl)cc3)CC2)c1C	none (no result: TRPV1 potentiator, TRPV1 ag)
CCCCCOc1ccc(CSC(=N)N)cc1[N+](=O)[O-]	D1 ag 55.9
COc1cccc(NC(=O)Cn2c(=O)c3cccn3c3ccc(F)cc32)c1	none (no result: TRPV1 potentiator, TRPV1 ag)
O=C1N/C(=N/O)S/C1=C/c1cccc([N+](=O)[O-])c1	none
Clc1ccc(SCCCCN2CCNCC2)cc1	D1 antagonist -45, D1 ag 120
CC(CN1CCN(c2ccccc2)CC1)c1ccccc1 (stereo not given)	D1 antagonist -59
Cc1cc(OCC(=O)Nc2sc3c(c2C(N)=O)CCCC3)ccc1C(C)C	none (no result: TRPV1 potentiator, TRPV1 ag)
O=C1Nc2ccccc2C12Nc1ccccc1-c1nc3ccccc3n12 (stereo not given)	D1 ag 37
O=C(COC(=O)CCc1ccc(S(=O)(=O)N2CCOCC2)cc1)Nc1ccc(Cl)cn1	D1 ag 36!
O=C(O)COc1ccc(/C=C/C(=O)c2ccc(C3CCCCC3)cc2)cc1	none
S=c1[nH]c(-c2ccc(Br)cc2)cn1CCc1ccccc1	D1 antagonist -90
COc1ccc(CC(=O)NCCCc2ccccc2)cc1OC	TRPV1 ag 105
CCC(=O)N1c2ccc(S(=O)(=O)CCC(=O)N3CCN(c4ccc(F)cc4)CC3)cc2CC1C (stereo not given)	none (no result: TRPV1 potentiator, TRPV1 ag)
Cc1ccc(S(=O)(=O)N(C)C)cc1NC(=O)CSc1nnc(C2CC2)n1C1CC1	D1 antagonist -68
Cc1ccc(C)c2nc3sc(C(=O)N4CCOCC4)c(N)c3cc12	none
CCn1c(=O)c2c(nc3n2CCCN3c2cccc(C)c2)n(C)c1=O	D1 antagonist -31
CCCS(=O)(=O)c1c(S(=O)(=O)CCC)c2cc(C(C)(C)C)ccn2c1C(=O)c1ccc(C)cc1	none (no result: TRPV1 potentiator, TRPV1 ag)
CN(C(=O)c1ccncc1)c1nnc(-c2cccnc2)s1	none
Cc1ccc(SCCNC(=O)c2ccccc2F)cc1	TRPV1 ag 80
Cc1ccc(-c2nonc2NC(=O)c2ccc(F)cc2)cc1C	none (no result: TRPV1 potentiator, TRPV1 ag)
CCOc1cccc(C2C(C(=O)c3ccco3)=C(O)C(=O)N2c2nnc(C)s2)c1 (stereo not given)	none
CCN1CCN(c2ncc3c(n2)CCN(Cc2ccc(OC(C)C)cc2)C3)CC1	D1 antagonist -39.6 (no result: TRPV1 potentiator, TRPV1 ag)
CCOCCCNC(=O)C1CCCN(Cc2nc(-c3ccc(CC)cc3)oc2C)C1 (stereo not given)	none (no result: TRPV1 potentiator, TRPV1 ag)
Cc1cccc(C)c1OCCn1c(C2CC(=O)N(c3cccc(Cl)c3)C2)nc2ccccc21 (stereo not given)	none (no result: TRPV1 potentiator, TRPV1 ag)
Cc1cc(C)nc(SCC(=O)OCC(=O)Nc2nc3ccccc3s2)n1	D1 ag 31
COc1cc(S(=O)(=O)NCc2ccccc2)ccc1-n1cnnn1	none (no result: D1 PAM)
COc1ccc(-n2c(=O)c3c(c4cc(OC)ccc4n3C)n(C)c2=O)cc1	none (no result: TRPV1 potentiator, TRPV1 ag)
CC(C)OC(=O)CSc1nnc(-c2ccccc2)n1N	none
CC(=O)N1CC(C)Sc2ccc(S(=O)(=O)NCCc3ccc(C)cc3)cc21 (stereo not given)	D1 ag 31
CCCc1ccc(C(=O)NC(=O)c2ccccc2O)cc1	D1 antagonist -64
CCCCNC(=O)/C(=C\c1ccc([N+](=O)[O-])o1)NC(=O)c1ccccc1	D1 antagonist -39.1
N#Cc1cc(C(=O)c2cc(F)ccc2O)cn(Cc2ccccc2)c1=O	D1 antagonist -33
Cc1cccc(OCC(=O)NCc2cc(C)nc3ccccc23)c1	D1 antagonist -34
CC(CCN1CCOCC1)c1ccccc1 (stereo not given)	none
CCOc1ccc(-c2nnc(SCC(=O)Nc3cccc(C#N)c3)o2)cc1	none (no result: TRPV1 potentiator, TRPV1 ag)
Cc1cccc(NC(=O)c2ccc(S(=O)(=O)C(F)F)cc2)c1C	TRPV1 ag 87
O=c1oc2c3c4c(cc2c(C(F)(F)F)c1CCN1CCOCC1)CCCN4CCC3	D1 ag 178, TRPV1 potentiator inconclusive
O=C(CNC(=O)Cc1ccccc1)NCc1cccc(C(F)(F)F)c1	none (no result: D1 PAM)
N#CC(C#N)=C/C(C#N)=C(/N)N1CCN(c2ccc(Cl)cc2)CC1	D1 antagonist -40
CCc1cc(C(=O)Nc2c(C)nn(Cc3ccccc3Cl)c2C)no1	none (no result: TRPV1 potentiator, TRPV1 ag)
COc1cc(OC)cc(C(=O)Nc2ccc(N3CCOCC3)cc2N2CCOCC2)c1	D1 antagonist -52
COc1ccc(F)c(CN(C)CC2CCCN(CCc3ccc(F)cc3)C2)c1 (stereo not given)	D1 antagonist -57.6
NC(=O)c1ccsc1NC(=O)CN1C(=O)NC2(CCCCC2)C1=O	none
O=C(COC(=O)c1ccc(CO)cc1)c1ccc(S(=O)(=O)N2CCCCC2)cc1	D1 antagonist -31.6
O=C(CSc1nnc(-c2cccs2)o1)c1cccs1	none
Cc1n[nH]c(C)c1CCCCOc1ccc([N+](=O)[O-])cc1	D1 antagonist -39.1
CCc1ccc(C(=O)NNc2ccc(F)cc2F)cc1	D1 antagonist -51, TRPV1 ag inconclusive
COc1ccc(CC(=O)OCC(=O)Nc2cccc(Cl)c2)cc1	none
Clc1ccc2[nH]c3c(N4CCC5(CC4)OCCO5)ncnc3c2c1	D1 antagonist -35, TRPV1 ag inconclusive
COc1ccc(CN2CCN(C(=O)c3cccs3)CC2)c(OC)c1OC	D1 antagonist -34.0
Cc1cc(C)n(Cc2ccccc2Cl)n1	D1 antagonist -47
CC(C)c1ccc(NC(=S)NC2CCN(Cc3ccccc3)CC2)cc1	D1 ag 36
COc1ccc(CNC(=O)COc2ccc([N+](=O)[O-])cc2)cc1	none
COc1ccc(C(C[N+](=O)[O-])c2c(C)cc3ccccn23)cc1 (stereo not given)	none
Cc1cc(C(=O)OCC(=O)NCCC(C)C)c2ccccc2n1	D1 antagonist -47
CN(C1CCCCC1)S(=O)(=O)c1ccc2c(c1)c(=O)c(C(=O)NCCc1ccc(Cl)cc1)cn2C	none (no result: TRPV1 potentiator, TRPV1 ag)
O=C(NC1CCCCC1)C(=O)N(Cc1cccnc1)C(C(=O)NCc1ccco1)c1ccccc1 (stereo not given)	D1 antagonist -35.2
CCOC(=O)C1=C(COC(=O)C(CC)c2ccccc2)NC(=O)NC1C (stereo not given)	D1 antagonist -36, TRPV1 ag inconclusive
CCC(CC)NC(=O)COC(=O)c1cc(Br)ccc1Cl	D1 antagonist -36
O=C(CN(Cc1ccco1)C(=O)CNS(=O)(=O)c1ccc(Cl)cc1)NCc1ccco1	D1 antagonist -52
C/C(=N\NC(N)=S)C1=CCC2C3CC[C@H]4CC(O)CC[C@]4(C)C3CC[C@]12C (stereo not given in full)	none
Cc1c(C)n(Cc2ccc(F)cc2)c2ccc(C(=O)NCc3ccco3)cc12	D1 antagonist -75 (no result: TRPV1 potentiator, TRPV1 ag)
